Measurements taken from the supplement of paper PMC9897528.

Test system: Scedosporium aurantiacum CBS 136046
Experiment: growth inhibition relative to DMSO control (OD600); higher = more antifungal activity, active = 80 or more; extreme values may be limits of the assay
Conditions: 5 µM; 72 h; 37 °C
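Note: conidia screened in RPMI 1640 medium under 5% CO2, growth read by spectrophotometer, medium with 0.5% DMSO serving as the untreated reference.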

| Structure (SMILES) | growth inhibition |
| --- | --- |
| CC(=O)NC[C@H]1CN(c2ccc(N3CCSCC3)c(F)c2)C(=O)O1 | 29.2% (inactive) |
| O=C(Nc1nnc(-c2ccccc2)o1)c1ccc(F)cc1 | 31.3% (inactive) |
| Cc1cc(C)n(O)c(=O)c1 | 0.961% (inactive) |
| CC(=O)O[C@H]1C[C@@]2(C)[C@@H](C[C@@H](O)[C@H]3[C@@]4(C)CC[C@@H](O)[C@@H](C)[C@@H]4CC[C@@]32C)/C1=C(\CCC=C(C)C)C(=O)O | 19.6% (inactive) |
| Cc1ccc(NC(=O)c2ccc(CN3CCN(C)CC3)cc2)cc1Nc1nccc(-c2cccnc2)n1 | 17.6% (inactive) |
| CC1CN(c2ncnc3c2c(-c2ccccc2)cn3-c2ccc(F)cc2)CC(C)O1 (centres undefined) | 20.4% (inactive) |
| COc1ccc2sc3c(c2c1)NC(C)CNC3=O (centres undefined) | 7.39% (inactive) |
| CC(C)C(=O)N[C@H]1[C@H]([C@H](O)[C@H](O)CO)OC(C(=O)O)=C[C@@H]1N=[N+]=[N-] | 9.45% (inactive) |
| CCc1oc2ccccc2c1C(=O)c1ccc(O)cc1 | 35.1% (inactive) |
| CCCCCCC1c2ccc(O)cc2Oc2cc(O)ccc21 | 4.47% (inactive) |
| CC(C)CCN1C(=O)C(C2=NS(=O)(=O)c3cc(NS(C)(=O)=O)ccc3N2)=C(O)[C@@H]2[C@H]3CC[C@H](C3)[C@@H]21 | 28.5% (inactive) |
| Fc1ccc(-c2nc(-c3c[nH]c4ccc(Br)cc34)[nH]c2-c2ccc(F)cc2)cc1 | 28.1% (inactive) |
| O=C(O)c1cc(-c2ccccc2)nc2ccccc12 | 12.6% (inactive) |
| COc1cccc(N2CCN(C3=Nc4c(F)cccc4[C@H](CC(=O)O)N3c3cc(C(F)(F)F)ccc3OC)CC2)c1 | 9.61% (inactive) |
